TWEAK-Fn14 inh: blocks TWEAK-Fn14 interaction in a reporter cell assay | TWEAK-stimulated Fn14 reporter cells, luciferase luminescence, 8 h | 360,000 compounds, 2% hits | AID 1159606 | inhibition, % at 10 µM; in the data active means inhibition above about 50%
Peg3 prom inh: inhibitors of Peg3 promoter. HeLa PEG-Prom luciferase reporter, luminescence, overnight. inhibition, % at 20 µM. 360,000 compounds, 1.7% hits. AID 588405;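 active means inhibition of at least 50% at 20 µM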
TRPM1 prom inh: MITF TRPM1 promoter inhibition in SK-MEL-5 cells; SK-MEL-5 TRPM1 promoter luciferase, 24 h; inhibition, % at 12.5 µM; 330,000 compounds, 0.83% hits;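 active means mean inhibition across replicates of 60% or more, whatever share of single replicates reaches that level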
LMP1 NFkB inh: reduces LMP1-driven NF-kappaB luciferase signal; LMP1-induced NF-kappaB luciferase reporter cells, luminescence; inhibition, % at 12.5 µM; 350,000 compounds, 0.69% hits; AID 504558; in the data active means inhibition above about 41%;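 further: 0% = neutral control wells and 100% = reference inhibitor control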
TROY signal inh: TROY signaling inhibition. Q293 LMP1-TROYcd NF-kB luciferase reporter, 4 h. inhibition, % at 10 µM. 360,000 compounds, 0.98% hits. AID 1347056;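 active means compounds whose plate-normalised and pattern-corrected inhibition of the luciferase reporter signal at the single screening dose is 50% or more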
Shn3 inh set2: inhibitors of Schnurri-3 3'UTR reporter in osteoblasts. inhibition, % at 12.5 µM. AID 588674. 360,000 compounds, 0.52% hits. Clone20 osteoblast Shn3 3'UTR firefly luciferase, 24 h;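 active means mean inhibition of at least 75% with every replicate also reaching 75%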;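 further: 0% = median of neutral control wells and 100% = pilot-screen positive control compound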
* marks the source's active call; other numbers are inactive results; u = inconclusive; x = no result shown. Rows were chosen to be rich in hits. Some 4.1% of all compounds tested hit in one or more screens of this group.

SMILES	TWEAK-Fn14 inh	Peg3 prom inh	TRPM1 prom inh	LMP1 NFkB inh	TROY signal inh	Shn3 inh set2
Cn1c(NCC(O)c2ccccc2)nc2c1c(=O)n(Cc1ccc(Cl)c(Cl)c1)c(=O)n2C (configuration not stated)	48.6	53.4*	11.1	10.2	54.4*	x
Cc1ccc(S(=O)(=O)N2C[C@H]3C(=O)C[C@@H](c4cccc(C)c4)N(S(=O)(=O)c4ccc(C)cc4)[C@H]3C[C@H]2c2ccccc2)cc1	-29.3	-21.5	x	x	2.7	-30.8
O=C(c1cc(C2CC2)on1)N1CCN(C(c2ccccc2)c2ccccc2)CC1	11.1	0.4	x	-27.2	-11.1	6.5
CN(C)c1ccc(/C=N\NC(=O)c2csnn2)cc1	71.3*	-115.8	-21.7	-3.2	19.1	-20.7
CC(=O)Nc1ccc2c(c1)nc1n2CCN(C2CCCCC2)C1	-8.8	-79.7	-35.7	-14.1	17.0	-87.0
CC(C)c1ccc(CNC(=O)C(=O)NCC2CCCO2)cc1 (configuration not stated)	2.8	10.2	-9.8	-2.2	-21.7	11.1
O=[N+]([O-])c1cccc2c(N3CCCC3)ccnc12	-0.5	-26.6	81.3*	-38.4	-19.4	62.4
Cc1nc2ncccn2c1-c1csc(Nc2ccccc2)n1	29.5	-38.4	7.9	40.5*	31.7	-1.9
COc1ccc(Cc2c(-c3ccco3)nc3ccc(Cl)cn23)c(C)c1	29.6	-14.8	x	x	-1.6	9.4
CCOC(=O)c1c(CSc2ccccc2)n(C)c2cc(Br)c(OCC(O)CNC(CO)(CO)CO)cc12 (configuration not stated)	9.7	97.2*	89.5*	2.3	23.8	0.3
Cc1ccc(S(=O)(=O)N(C)CC(=O)Oc2ccc(-c3nnco3)cc2)cc1	2.0	-4.5	4.1	2.0	10.0	-13.6
COc1cc(/C=C/C(=O)c2ccc(C)cc2)ccc1OCC#N	86.6*	103.2*	30.7	-22.2	-9.6	6.5
O=C(NCc1ccccn1)c1ccc(OC2CCN(Cc3ccc(CO)o3)CC2)cc1	6.4	4.9	15.5	4.5	-9.8	-3.2
CN(C)CCCNC(=O)CC1C[C@H](C(=O)N2CCCCC2)[C@@]2(CCc3ccccc3)c3[nH]c4ccccc4c3CCN2C1=O (some centres not stated)	-9.9	92.7*	59.9	1.0	21.9	-14.4
Cn1c(=O)[nH]c(=O)c2c1nc(N1CCOCC1)n2CC(=O)c1ccccc1	-11.5	16.1	-0.8	1.8	14.2	4.1
Nc1ccc(Cl)cc1C(=O)OCC(=O)NC1CCS(=O)(=O)C1 (configuration not stated)	-1.9	2.8	10.6	-4.4	16.0	7.7
CCOc1ccccc1/C=C(/NC(=O)c1ccccc1)C(=O)N(CC)CC	58.0*	6.8	9.1	-3.2	50.1*	19.2
COc1ccc(/C=C/C(=O)c2cc(F)ccc2OC(=O)c2ccccc2)cc1OC	-62.0	14.9	u	22.1	25.2	0.9
CCNC(=O)CC1C(=O)N(CC)C(=S)N1NC(=O)c1cccnc1 (configuration not stated)	-7.3	38.1	-6.3	73.6*	0.3	2.9
CC(=O)NCCNC(=O)c1cccc(NS(=O)(=O)c2ccc3c(c2)OCCO3)c1	5.1	5.1	5.5	3.3	-22.2	-6.8
Cc1cccc(N/C(=N/S(=O)(=O)c2ccccc2)c2ccccc2)n1	-5.8	6.0	-9.5	-2.1	-24.7	-7.0
CC(=O)Nc1ccc(OCC(O)CNC2CCCC2)cc1 (configuration not stated)	4.7	0.5	-14.6	-4.6	-10.9	-0.7
O=C(Nc1ccccn1)c1onc2c1CCCC2	88.9*	32.3	7.4	41.0*	58.5*	39.4
OCCCNc1cc(-c2ccnc(Nc3cccc(Cl)c3)n2)ccn1	96.8*	103.4*	u	89.0*	58.8*	90.5*
CCOC(=O)/C(=C\c1ccc(Cl)cc1)c1nc2sc(C)c(C)c2c(=O)[nH]1	103.8*	108.3*	78.5*	6.3	53.2*	23.3
SMILES	TWEAK-Fn14 inh	Peg3 prom inh	TRPM1 prom inh	LMP1 NFkB inh	TROY signal inh	Shn3 inh set2
COc1ccc(Nc2ncnc3ccc(Br)cc23)cc1OC	5.8	6.7	-15.8	13.7	6.7	10.7
Cc1ccc(C(=O)COC(=O)c2cccs2)cc1	42.6	-106.9	-52.3	-24.8	58.8*	-33.4
O=C(Cc1cccs1)N/N=C\c1ccc([N+](=O)[O-])s1	4.3	-37.2	52.3	-5.8	-9.0	14.5
COc1ccc(-c2nn(-c3ccccc3)cc2/C=N/NC(N)=S)cc1OC	69.4*	-16.0	-5.5	9.5	11.9	19.9
CN(C)S(=O)(=O)c1ccc(NC=O)cc1	-0.3	5.6	9.7	1.0	10.5	5.5
CCCc1ccc(-c2ccc(C(=O)O)cc2)nc1	78.5*	-71.3	-12.3	-11.6	47.8	-51.3
Cc1ccc2c(n1)sc1c(-c3ccc(Br)cc3)c(C#N)c(N)nc12	-54.7	55.9*	13.5	-4.8	-48.2	15.3
Cn1c(N)c(C(=O)CCl)c(=O)n(Cc2ccccc2)c1=O	-1.5	27.3	9.6	-24.9	-3.8	-6.2
O=C1c2ccccc2C(=O)N1Nc1ccccc1	-13.2	2.6	1.0	-2.4	-9.0	2.2
COc1ccc(-c2csc(/C(C#N)=C\c3ccc(OC)c([N+](=O)[O-])c3)n2)cc1	-31.8	5.7	-8.5	-6.8	-9.7	11.3
O=C(O)c1cc(NC(=O)c2ccccc2[N+](=O)[O-])ccc1O	6.4	3.8	-4.7	3.1	2.5	-19.5
CC(=O)OCC(=O)C1(O)CCC2C3CC(F)C4=CC(=O)CCC4(C)C3C(=O)CC21C (configuration not stated)	-8.0	4.7	-12.3	0.7	-13.8	-3.6
O=C(OCc1cccc(C(F)(F)F)c1)c1cc([N+](=O)[O-])ccc1N1CCOCC1	-16.4	13.1	-7.3	7.4	-7.0	10.0
COc1ccc(-c2oc3ncn(CCN4CCOCC4)c(=N)c3c2-c2ccc(OC)cc2)cc1	-7.1	38.6	-5.5	2.3	-16.1	18.7
NC(=O)COC(=O)c1cccc2c1-c1ccccc1C2=O	-7.6	19.4	-10.6	-2.4	-6.8	-15.8
O=c1c2ccccc2nc(/C=C/c2cc(Br)ccc2O)n1CCCO	68.6*	45.5	12.7	-13.3	11.8	-49.5
Cc1cccc(/C=C(\c2nc3ccccc3[nH]2)S(=O)(=O)c2ccccc2)c1	74.8*	112.4*	86.1*	10.1	10.0	92.8*
COc1ccc(OCCn2c(=N)n(CCO)c3ccccc32)cc1	8.3	9.9	5.7	4.8	-18.4	15.8
O=C(NC1CCCCC1)NC1CC2CCC(C1)N2Cc1nnnn1Cc1ccc2c(c1)OCO2 (configuration not stated)	87.2*	5.8	11.2	0.9	x	9.5
Cc1ccc(-c2nc3ccccc3[nH]2)cc1NC(=S)NC(=O)c1ccccc1Br	66.7*	7.2	-11.4	15.6	36.3	-2.3

Screening data from PubChem.
